A short description of assay [1]: anti-His antibody binders, primary screen, artefact control for SMM control protein annotation, biochemical, small-molecule microarray, 635 nm fluorescence (AID 1128).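 Also: score merges feature fluorescence with signal-to-noise for each printed compound spot.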 As to conditions: anti-His Alexa647 antibody binding, higher = more signal.
For assay [2], the system named is Human papillomavirus type 1a E7 protein (residues 1-88). Put plainly: HPV1a E7 small-molecule binders, primary screen, biochemical, small-molecule microarray, residues 1-88, 635 nm (AID 1129). The note with it: small-molecule microarray binding, fluorescence 635 nm; higher = more signal.
Assay [3] has as its target Focal adhesion kinase 1 (Homo sapiens) (UniProt Q05397). Put plainly: small-molecule microarray binders of FAK, primary screen, biochemical, 635/667 nm fluorescence, BSA, DTT (AID 1130).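 Also: composite of spot emission at 667 nm and signal to noise over triplicate slides.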 As to conditions: PTK2 binding, 635 nm fluorescence, higher = more signal.
The subject of assay [4] is Fibrinogen (Alexa647-labelled). Put plainly: fibrinogen binders on compound microarrays, profiling panel, artefact control for SMM control-protein annotation, biochemical, small-molecule microarray, 635/667 nm fluorescence (AID 1131).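 Also: z-score merges 667 nm fluorescence with per-spot signal-to-noise over triplicate slides.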 The note with it: fibrinogen-A647 binding fluorescence, higher = more signal.
The target of assay [5] is Follistatin (Homo sapiens) (UniProt P19883). Put plainly: follistatin binders on small-molecule microarrays, primary screen, biochemical, small-molecule microarray, 635/667 nm fluorescence (AID 1132). As to conditions: FST binding, 635 nm fluorescence, higher = more signal.
Chain of Follistatin (Homo sapiens) (P19883 whole entry, looked up): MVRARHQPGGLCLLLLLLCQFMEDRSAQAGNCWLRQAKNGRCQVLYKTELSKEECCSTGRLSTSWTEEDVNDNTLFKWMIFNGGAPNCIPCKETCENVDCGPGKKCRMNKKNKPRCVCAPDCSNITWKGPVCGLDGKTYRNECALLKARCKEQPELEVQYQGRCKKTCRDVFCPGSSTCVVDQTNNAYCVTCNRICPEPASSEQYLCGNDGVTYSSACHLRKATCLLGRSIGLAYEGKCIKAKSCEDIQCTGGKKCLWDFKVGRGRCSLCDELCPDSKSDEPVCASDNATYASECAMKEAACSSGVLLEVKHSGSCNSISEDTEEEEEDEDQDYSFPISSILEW
The target in assay [6] is Fibroblast growth factor 2 (Homo sapiens) (UniProt P09038). Put plainly: FGF2 binders on small-molecule microarrays, primary screen, biochemical, small-molecule microarray, 635/667 nm fluorescence (AID 1133). As to conditions: small-molecule microarray binding, FGF2, fluorescence 635/667; higher = more signal.
Chain of Fibroblast growth factor 2 (Homo sapiens) (P09038 whole entry, looked up): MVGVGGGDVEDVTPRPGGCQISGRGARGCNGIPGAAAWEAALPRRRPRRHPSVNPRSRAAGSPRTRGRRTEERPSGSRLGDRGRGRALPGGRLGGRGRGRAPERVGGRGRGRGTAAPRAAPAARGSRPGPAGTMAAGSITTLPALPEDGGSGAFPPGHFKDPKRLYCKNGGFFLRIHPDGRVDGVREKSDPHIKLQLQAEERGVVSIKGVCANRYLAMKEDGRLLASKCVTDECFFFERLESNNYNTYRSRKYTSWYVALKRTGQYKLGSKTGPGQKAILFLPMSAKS
A short description of assay [7]: mitochondrial membrane potential change in A549 cells, profiling panel, cell-based, JC-1 fluorescence, basal, 24 h, 100 nL (AID 1138).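 Also: A549 lung adenocarcinoma cells under basal conditions with no added stimulus; test concentration not given here.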 The note with it: higher = more signal.
Assay [8] relates to Lefty1. The assay can be described thus: Lefty1 binders on small-molecule microarrays, primary screen, biochemical, small-molecule microarray, 635/667 nm fluorescence (AID 1139). As to conditions: small-molecule microarray binding, fluorescence 635/667; higher = more signal.
The subject of assay [9] is wheat germ agglutinin (Triticum aestivum), Alexa647-labelled. The assay can be described thus: wheat germ agglutinin binders on compound microarrays, profiling panel, artefact control for SMM control-protein annotation, biochemical, small-molecule microarray, 635/667 nm fluorescence (AID 1140).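 Also: score merges 667 nm feature emission with signal to noise over triplicate slides.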 As to conditions: WGA-A647 binding, 635 nm fluorescence, higher = more signal.

The target in assay [10] is Luciferin 4-monooxygenase (Photinus pyralis) (UniProt P08659). The assay can be described thus: firefly luciferase enzyme inhibitors, primary screen, biochemical, luminescence, purified enzyme, 2006 set (AID 1141).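 Also: cell-free assay with purified firefly luciferase at 100 ng per well in PBS; test concentration not given here.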 The note with it: SteadyGlo luminescence, 30 min, higher = more signal, called active from +8 up or from −8 down.
Chain of Luciferin 4-monooxygenase (Photinus pyralis) (P08659 whole entry, looked up): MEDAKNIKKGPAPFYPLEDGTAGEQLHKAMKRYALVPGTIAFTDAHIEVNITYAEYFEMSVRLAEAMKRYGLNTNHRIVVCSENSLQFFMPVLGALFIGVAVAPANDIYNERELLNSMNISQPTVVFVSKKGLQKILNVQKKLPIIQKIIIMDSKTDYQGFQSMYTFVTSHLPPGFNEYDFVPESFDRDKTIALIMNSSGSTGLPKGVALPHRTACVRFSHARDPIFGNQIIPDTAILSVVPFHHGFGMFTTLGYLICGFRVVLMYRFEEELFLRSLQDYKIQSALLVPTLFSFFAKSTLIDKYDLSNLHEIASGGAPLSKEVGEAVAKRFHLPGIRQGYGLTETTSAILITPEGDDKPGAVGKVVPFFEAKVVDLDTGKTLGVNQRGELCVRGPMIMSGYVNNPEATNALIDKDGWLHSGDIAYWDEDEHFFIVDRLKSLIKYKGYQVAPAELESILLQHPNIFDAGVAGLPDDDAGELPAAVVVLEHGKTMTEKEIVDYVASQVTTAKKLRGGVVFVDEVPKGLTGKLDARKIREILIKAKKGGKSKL

Each structure is given as a SMILES string. Calls of active or inactive are those of the source.

Chain of Focal adhesion kinase 1 (Homo sapiens) (Q05397 whole entry, looked up): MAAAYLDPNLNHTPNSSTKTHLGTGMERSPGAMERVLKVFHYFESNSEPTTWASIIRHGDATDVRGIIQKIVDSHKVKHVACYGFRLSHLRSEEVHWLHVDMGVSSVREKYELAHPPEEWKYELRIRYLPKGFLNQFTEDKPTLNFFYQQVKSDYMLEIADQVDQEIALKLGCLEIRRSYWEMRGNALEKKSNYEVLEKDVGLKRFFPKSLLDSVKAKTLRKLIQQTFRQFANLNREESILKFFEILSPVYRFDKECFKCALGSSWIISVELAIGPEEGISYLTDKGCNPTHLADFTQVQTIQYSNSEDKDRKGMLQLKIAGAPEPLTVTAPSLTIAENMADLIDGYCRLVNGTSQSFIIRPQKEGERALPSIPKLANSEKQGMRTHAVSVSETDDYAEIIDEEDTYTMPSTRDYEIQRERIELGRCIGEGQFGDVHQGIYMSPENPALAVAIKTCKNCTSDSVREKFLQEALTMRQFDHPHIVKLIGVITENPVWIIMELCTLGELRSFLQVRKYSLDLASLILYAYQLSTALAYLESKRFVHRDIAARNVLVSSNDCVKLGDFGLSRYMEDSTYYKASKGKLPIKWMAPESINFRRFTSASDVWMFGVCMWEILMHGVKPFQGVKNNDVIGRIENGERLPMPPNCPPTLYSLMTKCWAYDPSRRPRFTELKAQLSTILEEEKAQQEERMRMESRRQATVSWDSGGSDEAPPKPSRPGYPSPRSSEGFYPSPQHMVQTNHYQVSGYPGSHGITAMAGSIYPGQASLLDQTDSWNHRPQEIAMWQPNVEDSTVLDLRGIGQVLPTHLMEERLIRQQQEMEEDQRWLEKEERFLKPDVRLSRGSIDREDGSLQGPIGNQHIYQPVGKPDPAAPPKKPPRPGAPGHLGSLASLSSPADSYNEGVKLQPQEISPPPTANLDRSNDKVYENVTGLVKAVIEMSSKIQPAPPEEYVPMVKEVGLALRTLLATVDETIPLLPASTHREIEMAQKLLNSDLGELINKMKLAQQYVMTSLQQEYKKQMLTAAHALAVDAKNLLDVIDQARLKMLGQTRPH

As for `O=C1NC(=O)C2C1C=CC(C(O)c1cc(C(F)(F)F)cc(C(F)(F)F)c1)N2Nc1ccc(Cl)cc1Cl` (stereo not given), the composite z-score in assay [1] is 0.864; in [2], 1.05; in assay [3], 0.46; in [4], -0.607; in assay [5] it was 0.109; in assay [6] it was -0.544. For the same molecule, the composite z-score in assay [8] was -1.03; in [9], 0.802. In addition, the values for the z-score in assay [7] and in [10] were -0.836 and 0.172 (inactive), respectively.
On to `[N-]=[N+]=Nc1ccccc1[C@@H]1OC(c2ccc(OCCCO)cc2)=N[C@]1(CCS(=O)(=O)c1ccccc1)C(=O)NCCN1CCOCC1`, for which the composite z-score in assay [1] was 0.903; in assay [2], 1.28; in assay [3], -0.018; in assay [4], 0.962; in assay [5], 1.14; in assay [6], -0.29. Moreover, the composite z-score in [8] is 0.393; in assay [9] it was 1.04. The figures for the z-score in [7] and in [10] were -0.377 and -8.81 (active), respectively.
With `CN(C)CCCN1C(=O)[C@@]2(c3ccc([N+](=O)[O-])cc3)CC(=O)N(CC34CC5CC(CC(C5)C3)C4)[C@@H]2c2ccc(CO)cc21`, the composite z-score was 1.98 in [1]; -0.0813 in assay [2]; -0.117 in assay [3]; 0.926 in assay [4]; 0.203 in assay [5]; -0.112 in assay [6]. Also, the composite z-score in [8] stood at 0.13; in [9] it was 0.354. Further, the z-score in assay [7] is 1.72; in assay [10] it was -0.701 (inactive).
Consider `COc1ccc(C(O)C2C=CC3C(=O)N(Cc4ccccc4)C(=O)C3N2n2cnnc2)c2ccccc12` (stereo not given), for which the composite z-score in assay [1] was 0.727; in assay [2], 0.782; in assay [3] it was 1.77; in assay [4], 1.01; in assay [5] it was 0.421; in assay [6] it was -1.54. For the same molecule, the composite z-score in assay [8] came to 0.635; in assay [9] it was 0.0261. The z-score is -1.08 in [7] and 1.01 (inactive) in [10].
Consider `CCOC(=O)[C@@H]1[C@@H]2C(=O)N(CC)C(=O)[C@@H]2C[C@@H]1Sc1ccccc1`, for which the composite z-score came out at 1.62 in assay [1]; 1.2 in [2]; 0.592 in [3]; 0.462 in assay [4]; 0.329 in [5]; 0.0435 in assay [6]. Further, the composite z-score in assay [8] came to 0.307; in assay [9], 0.402. Moreover, the z-score was -1.24 in assay [7] and 1.4 (inactive) in assay [10].
On to `O=C(O)[C@H]1C[C@H]2C(=O)N3CCC[C@H]3C(=O)N2[C@H]1c1cccc(OCCO)c1`, for which the composite z-score in assay [1] is 2.79; in [2] it was 0.658; in [3], -0.525; in assay [4], 0.0871; in assay [5], 1.32; in [6], 0.871. Moreover, the composite z-score in assay [8] was 0.232; in assay [9] it was 0.227. Further, the z-score in [7] was 1.95; in assay [10] it was -1.97 (inactive).
As for `COC(=O)[C@@]1(Cc2ccc(OC)cc2)[C@H]2c3cc(C(=O)N(C)C)n(Cc4ccccc4)c3C[C@H]2CN1C(=O)c1ccccc1`, the composite z-score in assay [1] was 3.25; in [2], 1.14; in assay [3] it was 0.649; in [4] it was -0.228; in assay [5], -0.0192; in [6] it was -0.825. In addition, the composite z-score in assay [8] is -0.244; in assay [9] it was 0.578. Further, the z-score was 2.63 in assay [7] and 0.84 (inactive) in assay [10].
On to `C=CC[C@@]1(C(=O)O)N=C(c2ccc(OCCCO)cc2)O[C@@H]1c1ccccc1`, for which the composite z-score in assay [1] is 3.53; in assay [2], 1.15; in assay [3] it was 0.3; in assay [4] it was -0.184; in assay [5] it was -0.759; in assay [6] it was -0.893. Moreover, the composite z-score in assay [8] was -0.726; in [9], 1.27. The z-score is 0.959 in [7] and -0.171 (inactive) in [10].
Regarding `C=C(CCCC)/C(=C/C[C@@H](OC(C)=O)c1ccc(CO)o1)c1cc(C(=O)OC)ccc1OC`, the composite z-score amounted to 0.746 in [1]; 0.961 in [2]; 0.506 in [3]; 0.715 in assay [4]; 1.33 in [5]; 1.17 in [6]. For the same molecule, the composite z-score is 1.22 in assay [8] and 0.454 in [9]. For the same molecule, the figures for the z-score in [7] and in assay [10] were 0.522 and -2.87 (inactive), respectively.
For the molecule `[N-]=[N+]=NCc1ccccc1C[C@@]1(C(N)=O)N=C(c2ccc(OCCCO)cc2)O[C@@H]1c1ccccc1CN=[N+]=[N-]`, the composite z-score came to 1.13 in [1]; 1.22 in assay [2]; 0.0375 in [3]; 0.761 in assay [4]; 0.591 in [5]; 0.653 in [6]. Also, the composite z-score in assay [8] is -0.242; in assay [9], 0.756. For the same molecule, the z-score in assay [7] is 1.45; in [10], -1.11 (inactive).
Regarding `C=CCOC(=O)[C@@H]1[C@H]2C(=O)O[C@H](c3ccccc3)[C@H](c3ccccc3)N2[C@H](c2ccc(OCCOC(=O)[C@H]3C[C@H]4C(=O)N[C@@H](CCCC[N+](C)(C)C)C(=O)N4[C@H]3c3ccc(O)cc3)cc2)[C@@]12C(=O)Nc1ccc(I)cc12`, the composite z-score in assay [1] is 2.62; in assay [2] it was 1.2; in assay [3], 0.831; in assay [4], 0.542; in [5], 1.4; in [6] it was 1.62. Besides, the composite z-score in assay [8] is 1.63; in [9], 0.756. Besides, the z-score in assay [7] was -1.93; in assay [10] it was 0.205 (inactive).
Consider `CC(C)c1ccc(NN2C(C(O)c3ccco3)C=CC3C(=O)N(c4ccccc4)C(=O)C32)cc1` (stereo not given), for which the composite z-score was determined as 1.26 in assay [1]; 1.22 in assay [2]; 1.14 in [3]; 0.995 in assay [4]; 1.26 in [5]; 0.0324 in [6]. For the same molecule, the composite z-score was found to be 0.634 in [8] and 1.32 in [9]. The z-score in assay [7] was 0.222; in [10], -1.29 (inactive).
In the case of `O=C(O)[C@]1(Cc2ccccc2)N=C(c2ccc(OCCCO)cc2)O[C@@H]1c1ccccc1`, the composite z-score in assay [1] was 1.03; in assay [2] it was -0.0591; in assay [3] it was 0.136; in [4], -0.0288; in assay [5], -0.431; in [6], -0.846. The composite z-score in [8] is -0.296; in [9], -0.218. The z-score was -0.069 in assay [7] and 0.779 (inactive) in assay [10].
Take `NC(N)=NCc1cn(CCc2c[nH]c3ccccc23)nn1`: the composite z-score in assay [1] was 2; in assay [2], 0.599; in assay [3] it was 0.0313; in assay [4] it was 0.367; in [5], 0.832; in [6], 1.07. Besides, the composite z-score in assay [8] amounted to 1.05; in [9] it was 0.0932. In addition, the z-score in assay [7] was 0.0134; in [10], -0.813 (inactive).
Consider `CC1CC/C=C\[C@H]2OC34C=CCN(c5ccc6ccccc6c5)C(=O)[C@H]3N(C(CO)C(C)C)C(=O)[C@@H]4C2C(=O)O1` (stereo not given in full), for which the composite z-score in [1] was 1.22; in assay [2], 0.29; in assay [3], 1.33; in [4], -1.01; in [5] it was 0.136; in assay [6] it was -0.282. Moreover, the composite z-score in [8] is 0.0964; in assay [9], 1.08. Besides, the z-score in assay [7] was 0.254; in assay [10], -0.776 (inactive).

The record behind these values is PubChem BioAssay.
